# Measurements: PubChem BioAssay (Tox21)
# Calls of active or inactive are those of the source. The call rests on the fitted dose curve; in most records, active means well fitted curve in the direction sought with a large enough effect in the repeat runs; inconclusive means weak or mixed curves; inactive means flat fitted curve, though single readings scatter.
# Test: qHTS assay to test for compound auto fluorescence at 460 nm (blue) in HEK293 cell free culture (AID 720681)
# Details: cell-free medium, autofluorescence 405/460 nm (blue); series mostly up to 46 µM
# Source text: U.S. Tox21 Program National Center for Advancing Translational Sciences [NCATS] NIH Chemical Genomics Center [NCGC] U.S. Environmental Protection Agency [EPA] National Institutes of Environmental Health Sciences [NIEHS] National Toxicology Program [NTP] U.S. Food and Drug Administration [FDA] Tox21 Assay Overview: Compound auto fluorescence often interferes with screening of the compound library against various biological targets and signaling pathways. Some of these compounds may have fluorophoric properties. Such properties may interfere with the assay outputs resulting in false positives and/or negatives. To decrease such complications and ensure the compound activities are relevant in terms of biological response, the Tox21 10K compound library was screened for auto fluorescence. From the fluorophores used as reporter signals in our screening assays, the auto fluorescence equivalencies of compounds against three fluorophores have been evaluated: Triamterene, Fluorescein and Rose Bengal sodium for blue, green and red fluorescence, respectively. The fluorescence intensities were measured using Excitation/Emission wavelengths at 405/460nm, 485/535nm and 540/590nm for blue, green and red labels, respectively. This assay includes the blue fluorescence data.
# Tox21 Assay Protocol Summary: 5 uL of culture medium (DMEM containing 10% FBS) per well was dispensed into black wall/clear bottom 1536-well plates using a Multidrop Combi Dispenser (ThermoFisher Scientific, Waltham, MA). After 23 nL compound or DMSO vehicle was transferred into assay plate by a pintool work station (Kalypsys, San Diego, CA), fluorescence intensities in the assay plates were measured by an Envision (PerkinElmer, Shelton, CT) plate reader using three labels for measuring blue, green and red fluorescence at […] 460, 535 and 590nm respectively.
row,SMILES,outcome
1,O=S(O)CO,inactive
2,CC(C)CCCC(C)N (stereo not given),inactive
3,NC(=O)Nc1ccccc1,inactive
4,CN(C)CCCNCCCN(C)C,inactive
5,O=C(O)CNC(=O)c1ccc([N+](=O)[O-])cc1,inactive
6,OCCCC1CCCCC1,inactive
7,COCCCOCCCOC,inactive
8,OCCOc1ccc(OCCO)cc1,inactive
9,COC(=O)c1cc(C(=O)OC)cc(S(=O)(=O)O)c1,inactive
10,CCCCCSCCCCC,inactive
11,CCN(Cc1ccncc1)C(=O)C(CO)c1ccccc1 (stereo not given),inactive
12,Oc1ccc(C2CNCCc3c2cc(O)c(O)c3Cl)cc1 (stereo not given),inactive
13,O=Cc1cccc([N+](=O)[O-])c1,inactive
14,Nc1c2c(nc3ccccc13)CCCC2O (stereo not given),inactive
15,Nc1c[n+](N2CCOCC2)no1,inactive
16,CCCN1CCCC[C@H]1C(=O)Nc1c(C)cccc1C,inactive
17,C[C@](N)(Cc1ccc(O)cc1)C(=O)O,inactive
18,CC(C)(C)NCCNC(C)(C)C,inactive
19,COCCc1ccc(OCC(O)CNC(C)C)cc1 (stereo not given),inactive
20,CCN1CCC[C@H]1CNC(=O)c1c(O)c(Cl)cc(Cl)c1OC,inactive

row,SMILES,outcome
1,COC(=O)c1ccc(C)cc1C1=NC(C)(C(C)C)C(=O)N1 (stereo not given),inactive
2,Cc1ccc(Cl)cc1Cl,inactive
3,CN(C(=O)c1c(O)c2ccccc2n(C)c1=O)c1ccccc1,inactive
4,COc1ccc2c(c1)c(CC(=O)OCC(=O)O)c(C)n2C(=O)c1ccc(Cl)cc1,inactive
5,O=[N+]([O-])c1ccc(F)cc1F,inactive
6,CC(C(=O)O)c1ccc(CC2CCCC2=O)cc1 (stereo not given),inactive
7,N#Cc1ccc(C2CCCc3cncn32)cc1 (stereo not given),inactive
8,CN1CCN(c2cc3c(cc2F)c(=O)c(C(=O)O)cn3-c2ccc(F)cc2)CC1,inactive
9,O=C1CCCCCCCCCCCN1,inactive
10,CCOC(=O)c1c(C)n(C)c2ccc(O)cc12,inactive
11,CC[N+](C)(C)c1cccc(O)c1,inactive
12,CCCCOCCOCCOCCCC,inactive
13,CCOC(=O)C(=O)OCC,inactive
14,C=C[Si](OC(=C)C)(OC(=C)C)OC(=C)C,inactive
15,COC(=O)NN,inactive
16,CCCCCCOC(=O)CCCCC(=O)OCCCCCC,inactive
17,C=CCS(=O)(=O)O,inactive
18,COC(=O)CCSCCC(=O)OC,inactive
19,CC(C)CNCC(C)C,inactive
20,CCCc1cc(C(N)=S)ccn1,inactive
